In PubChem BioAssay AID1259343 (VanderVen Lab, College of Veterinary Medicine, Cornell …, 2017) one finds inhibition data, which are given here for 96 molecules.

The whole screen tested about 6,200 compounds, of which about 2,900 (47%) were called active. So high a share suggests a set chosen from earlier hits. This is one part of the list. Values without a mark were called inactive. Cut-off read from the data, not from the text of the source: active = inhibition above about 50%; inactive = the rest.

Usually inhibition stands for the drop in the measured response relative to a control, in per cent.

The assay can be described thus: Mycobacterium tuberculosis growth inhibition, primary screen (AID 1259343). The following applies: inhibition: at 10 µM, stronger effect = higher value; outcome: 10 uM.
`CCN=c1scc(C)n1N=Cc1ccc(Br)cc1`: the inhibition is 10.9%. Regarding `CSc1c(C#N)c(=O)[nH]c2sc(C#N)c(N)c12`, the inhibition was 29.1%. Regarding `CC1CCc2c(sc3nc(CN(Cc4ccccc4)CC(O)COCc4ccccc4)[nH]c(=O)c23)C1` (stereo unspecified), the inhibition is 17.2%. To `COc1ccccc1Oc1cc(Cl)ncn1` belongs 53.5% (active); to `C(=NNc1ccc2ccccc2n1)c1ccccn1`, -19.7%. With `O=C(Nc1ccc(Cl)c(Cl)c1)Nc1cc(C(F)(F)F)c[nH]c1=O` the figure was 9.25%; with `NC(=N/N=C\c1ccc(Cl)cc1)N/N=C\c1ccc(Cl)cc1`, 101% (active); with `Clc1ccc(-c2csc(-c3cnccn3)n2)s1`, 17.5%. With `Cc1ccc(COc2ccc3c(C4CC4)noc3n2)cc1` the figure was 46.7%; with `CC(C)OCCCNc1ncnc2c1c(-c1ccccc1)cn2-c1ccccc1`, 101% (active); with `CC1CCCC(NC(=O)c2cncc(Br)c2)C1` (stereo unspecified), -31%.

Consider `CC(NCc1nnc(-c2cccc(Br)c2)o1)c1cccc(F)c1` (stereo unspecified), for which the inhibition was -7.48%.

As to `O=C1N=C2OC=C(C(=O)Nc3ccc(-n4cccc4)cc3)N2CCN1`, the inhibition is 89.4% (active). To `CNC(=S)NN=C(C)c1ccc(Cl)s1` belongs 47.3%; to `COc1ccc(NS(=O)(=O)c2ccc(Cl)c(Cl)c2)cc1`, 86.7% (active); to `CCOC(=O)CNc1c(-c2ccc(C(F)(F)F)cc2)nc2ccc(Br)cn12`, 24.2%. To `O=C(CC1C=CCC1)Nc1nc2c(Cl)c(Cl)ccc2s1` (stereo unspecified) belongs 48.5%; to `C/C(=N/OC(=O)c1ccc(-c2ccccc2)cc1)C(C)(C)C`, 65.6% (active); to `CCC(C)NC(=O)c1cnc(N2CCN(c3ccccc3[N+](=O)[O-])CC2)nc1OC` (stereo unspecified), 2.36%. As for `Cc1n[nH]c(C)c1CCCCCOc1cccc(Cl)c1`, the inhibition was 99.2% (active). To `Cc1ccc(NC2CCCN(C(=O)c3cc4ccccc4o3)C2)cc1C` (stereo unspecified) belongs “inactive”; to `CCCc1cc(=O)[nH]c(-n2nc(C)cc2NC(=O)c2cc(C(F)(F)F)cc(C(F)(F)F)c2)n1`, 13.6%. For `CC(=NN=c1sc2ccccc2n1C)c1ccco1`, the inhibition was 1.85%.

Regarding `CN(C)c1ccc(Nc2nc(-c3cccs3)cs2)cc1`, the inhibition was 18.8%. To `COc1ccc(-c2noc(COc3cccc4c3OCCO4)n2)cc1` belongs 51.6% (active); to `C=Cc1ccc(Cn2c(C)c(C(=O)Nc3ccc(OC)c(OC)c3)sc2=O)cc1`, -5.14%; to `Fc1ccc(COc2ccc(-c3nnco3)cc2)c(Cl)c1`, 55.8% (active). To `COc1ccc(CC(=O)Nc2cc(C)nn2-c2nc(C)c(C)c(=O)[nH]2)cc1` belongs -19.9%; to `COc1ccc(OCc2nc(CSCc3ccc(F)cc3)cs2)cc1`, 50.8% (active); to `c1ccc2c(c1)oc1c(N3CCCCCC3)ncnc12`, -12.7%. With `NC(=O)c1csc(CNc2ccc(F)cc2)c1` the figure was 68.7% (active).

Turning to `CC1NC(=S)N(c2ccc(-c3cn4ccsc4n3)cc2)C1=O` (stereo unspecified), the inhibition was 46.5%.

In the case of `O=C(CCl)Nc1cc2c(cc1Br)OCCO2`, the inhibition is 94.1% (active). For `COc1ccc([C@@H]2CC(=O)c3c(O)cc(O)cc3O2)cc1O`, the inhibition was 67.2% (active). With `CNC(=O)c1sc(N2CCN(c3ccccc3F)CC2)nc1C` the figure was 33.2%; with `O=C(NC1(c2ccccc2)CC1)c1cc(COc2cccc(C(F)(F)F)c2)on1`, 88.1% (active); with `CCC/C=C/c1cccc(C(=O)NCC)c1`, 79.3% (active). On to `COc1cccc(-c2cn3c(C(=O)Nc4ccccn4)csc3n2)c1`, for which the inhibition was 75.6% (active). On to `COc1ccc(C(C)NC(=O)c2ccco2)cc1F` (stereo unspecified), for which the inhibition was 15.9%. To `Cc1ccn2c(=O)nc(SCc3ccc(Cl)c(Cl)c3)nc2c1` belongs 59% (active); to `O=c1ccc(-c2ccc(Br)cc2)nn1Cc1cccc(F)c1`, -4.34%. With `Cc1ccc(C#N)cc1S(=O)(=O)Nc1nnc(C(C)C)s1` the figure was 31.9%. As for `CN[C@H]1C[C@@H](N)[C@H](O)[C@@H](O[C@@H]2O[C@H](CO)[C@@H]3OC4(O[C@@H]3[C@@H]2O)O[C@H](C(N)CO)[C@H](O)[C@H](O)[C@H]4O)[C@@H]1O` (stereo partly specified), the inhibition was 41.3%. Regarding `O=C(NC1CCCC1)c1ccccc1NS(=O)(=O)c1ccc(F)c(F)c1F`, the inhibition is 18.7%. Consider `Fc1ccc(-c2nnc(SCc3cc(Cl)c4c(c3)OCCO4)o2)cc1`, for which the inhibition is 95.4% (active).

As to `Cn1nnc2c(=O)n(Cc3ccc(C(F)(F)F)cc3)cnc21`, the inhibition was 45.7%. With `CCN=c1scc(-c2ccc(C)c(C)c2)n1N=Cc1cccnc1`, the inhibition is -8.38%.

Regarding `NS(=O)(=O)N1CCC(C(=O)Nc2ccc(-c3ccccc3)cc2F)CC1`, the inhibition was -3.6%. To `CC1(Cc2ccccc2Cl)C(=O)Nc2c(Cl)ccc(Cl)c21` (stereo unspecified) belongs 20.4%; to `Cn1c(SC2CCCc3ccccc32)nnc1-c1ccco1` (stereo unspecified), 27.9%; to `Cc1c(CN2CCCC(CNC(=O)c3cccs3)C2)[nH]c2ccc(Cl)cc12` (stereo unspecified), 78.8% (active).

As for `COC(=O)Cc1ccc(C(=O)CCl)s1`, the inhibition is 92.5% (active). With `O=C(NCCc1ccc2c(c1)OCCO2)C12CC3CC(CC(C3)C1)C2` the figure was 45.1%; with `CC(=NNC(=O)c1cc(-c2ccc(Cl)s2)[nH]n1)c1ccccc1O`, 40.9%. To `Cc1nc(NCCNC(=O)Nc2ccc(F)c(Cl)c2)cc(N2CCCC2)n1` belongs 58.8% (active); to `CC(=O)c1ccc(N2CCCC2)cc1OCc1cccc(C)c1`, 36.7%; to `c1csc(-c2nnc(CON=C3c4ccccc4-c4ccccc43)o2)c1`, 26.7%.

On to `O=C(O)c1cnc(/C=C/c2cc(Cl)c3c(c2)OCCCO3)s1`, for which the inhibition is 85.9% (active). For `CC(C)N(C(=O)/C=C/c1c(Cl)cccc1Cl)C(C)C`, the inhibition was 47.8%. To `c1ccc(-c2nc3c(ccc4ccccc43)[nH]2)nc1` belongs 96.1% (active).

With `O=S(=O)(NCc1ccc(N2CCCC2)cc1)c1cccc(Br)c1`, the inhibition is 28.5%.

Turning to `CN(Cc1ccc(Br)s1)Cn1ncc2c([nH]c3ccccc32)c1=O`, the inhibition is -13.5%. To `O=C(NCc1ccc(Cl)s1)c1cc(COc2cccc(C(F)(F)F)c2)on1` belongs 82.4% (active).

Turning to `O=C(O)COc1c(I)cc(Cl)c2cccnc12`, the inhibition is 94.3% (active). With `CC(C)=CCCC(C)(O)c1cc(C(N)=O)no1` (stereo unspecified) the figure was 32.2%. To `OC(c1cc(C(F)(F)F)nc2c(C(F)(F)F)cccc12)C1CCCCN1` (stereo unspecified) belongs 78.8% (active); to `Cc1ccc2nc(/C(Cl)=C/c3cccc(OCc4cccc(C#N)c4)c3)cc(=O)n2c1`, 32.1%; to `FC(F)(F)c1nnc2sc(Cc3cccc4ccccc34)nn12`, 71.8% (active). To `CCOC(=O)CNc1c(-c2ccccc2Cl)nc2ccc(Br)cn12` belongs 88.4% (active); to `CN(C)N=CC=C1CCC(=Cc2ccc(C(F)(F)F)cc2)C1=O`, 8.26%.

On to `S=C(NCc1ccco1)N1CCC2CCCCC2C1` (stereo unspecified), for which the inhibition is 86.6% (active).

`CNC(=O)c1cccc(N2CCC(c3ccccc3OC)C2)n1` (stereo unspecified): the inhibition is 20.6%.

In the case of `Cc1cc(C)[n+]2c(-c3ccccc3)csc2n1`, the inhibition was 80% (active).

Take `Nc1nc(COc2ccc(Cl)cc2Cl)cs1`: the inhibition was 87.6% (active). Regarding `O=C(Nc1nc(-c2ccc(Br)cc2)cs1)c1cc(Cl)ccc1[N+](=O)[O-]`, the inhibition was 94.8% (active).

Turning to `O=C(NC1CCCC1)c1occc1COc1ccccc1`, the inhibition is 60.1% (active). To `CSc1nnc(SCc2nc3sc(C(=O)O)c(C)c3c(=O)[nH]2)s1` belongs 80.8% (active); to `O=C(c1cc(COc2ccc3c(c2)CCCC3)on1)N1CCCCO1`, 92.2% (active); to `CC(C)c1nc(SCC(=O)N(C)CCOc2ccc(Cl)cc2)n[nH]1`, 34.8%.

As for `CCC(=O)c1ccc(-c2ccc(Br)cc2F)cc1`, the inhibition was 29%. To `O=C(Nc1ccc(C(F)(F)F)cc1Cl)c1cc([N+](=O)[O-])[nH]n1` belongs 102% (active).

As to `CC(C)C(C)NC(=O)Nc1nc(-c2ccccc2)ns1` (stereo unspecified), the inhibition is 83.1% (active). To `Cc1ccc2nc(-c3ccc(NS(C)(=O)=O)cc3)sc2c1` belongs 29.5%. Regarding `CCN1CCN(C(C)CNc2nc3ccccc3s2)CC1` (stereo unspecified), the inhibition was -41.8%. For `O=C(NNS(=O)(=O)c1ccc2c(c1)OCCO2)c1cc2c(s1)CCCCC2`, the inhibition was 20.9%.

Turning to `Cc1ccc(-c2c(C)sc3nc(CN4CCN(Cc5ccccc5)CC4)[nH]c(=O)c23)cc1`, the inhibition is 96.5% (active). For the molecule `CCc1cc(=O)[nH]c(-n2nc(C)cc2NC(=O)c2cccc([N+](=O)[O-])c2)n1`, the inhibition was 102% (active). On to `COc1ccc(OCCCCOc2ccccc2OC)cc1`, for which the inhibition is 97.5% (active). With `O=C(OCC1CC2CCC1C2)C(c1ccccc1)n1cccn1` (stereo unspecified) the figure was 92.2% (active); with `O=C(NC1CC1)N1CCN(Cc2ccc(-c3ccccc3F)s2)CC1`, 97.6% (active); with `Cn1c(COc2cccc3ccccc23)nc2ccccc21`, -3.53%. To `COc1ccc(CC(=O)Nc2cc(C)nn2-c2nc(C)c(C)c(=O)[nH]2)cc1OC` belongs 100% (active).

As for `Cc1ccc(-c2nnc(SCC(=O)NC(C)C(C)C)o2)cc1` (stereo unspecified), the inhibition was 87.3% (active). With `c1csc(-c2nc(COc3ccc4c(c3)CCC4)co2)c1` the figure was -21.4%. To `CN(C)CCCOc1ccc(-c2nnc3ccc(-c4cccc(Oc5ccccc5)c4)cn23)cc1` belongs 66.5% (active); to `Cc1sc(-c2cccc(O)c2)nc1-c1ccccc1`, 23.1%.
